Here are results for 40 compounds from PubChem BioAssay (Tox21).

The structures appear in SMILES notation. Several values for one entry are separate records, joined by “and”; a condition that tells them apart may be missing. Equal entries are not always repeated. Records with an inconclusive call do not appear. A call without a number means that no potency is given here. Some compounds were tested as several samples or in several runs, with calls that do not always agree. Activity calls are given as the source filed them. The call rests on the fitted dose curve.
Potency means the concentration at half of the fitted maximal effect.

This test in a line: qHTS assay for small molecule agonists of the p53 signaling pathway - cell viability (AID 651633). Further: nearly all actives have a fitted effect of over 30% in size. As to conditions: p53RE-bla HCT-116 viability, ATP luminescence, 16 h; series mostly up to 83.3 µM. From the text:
National Center for Advancing Translational Sciences [NCATS]
NIH Chemical Genomics Center [NCGC]
U.S. Environmental Protection Agency [EPA]
National Institutes of Environmental Health Sciences [NIEHS]
National Toxicology Program [NTP]
U.S. Food and Drug Administration [FDA]
p53, a tumor suppressor protein, is activated following cellular insult, including DNA damage and other cellular stresses. The activation of p53 regulates cell fate by inducing DNA repair, cell cycle arrest, apoptosis, or cellular senescence. The activation of p53, therefore, is a good indicator of DNA damage and other cellular stresses. […] The activation of the reporter gene under culture conditions can be detected by fluorescence intensity. This cell line was used to screen the Tox21 compound library in a 1536-well plate format and to identify agonists that activate the p53 signaling pathway.
Tox21 Assay Protocol Summary:
The p53RE-bla cells were dispensed at 4,000 cells/5 ul/well in 1536-well black wall/clear bottom plates using a Multidrop dispenser. After the assay plates were incubated at a 37 C/5% CO2 incubator for 5 hours, 23 nL of compounds dissolved in DMSO, positive controls or DMSO only was transferred to the assay plate by a pin tool. The plates were incubated at 37 C for 16 hours. After 1 uL of LiveBLAzerTM B/G FRET substrate was added using a Flying Reagent Dispenser, the plates were incubated at room temperature for 2 hours, and fluorescence intensity was measured by an Envision plate reader.
For cell viability readout that measures cytotoxicity, 4 ul/well of CellTiter-Glo reagent was added into the assay plates using a Flying Reagent Dispenser. After 30 min incubation at room temperature, the luminescence intensity in the plates was measured using a ViewLux plate reader.
With `Cc1c(F)c(N2CCNC(C)C2)cc2c1c(=O)c(C(=O)O)cn2C1CC1` (stereo not given), the Potency entry is “inactive”. The entry for `O=c1oc2cc(O)ccc2c2oc3cc(O)ccc3c12` is “inactive”. Then `O=C(/C=C/c1ccccc1)OC/C=C/c1ccccc1`, with “inactive”; and `O=C(Nc1ccc2c(O)c(N=Nc3ccc(N=Nc4ccc(S(=O)(=O)O)cc4)cc3)c(S(=O)(=O)O)cc2c1)c1ccccc1`, with “inactive”. The figure for `Oc1c(I)cc(Cl)c2cccnc12` is 16.8 µM (active) and 19.3 µM (active); for `NC(=O)c1cccc([N+](=O)[O-])c1` it is “inactive”. On to `CN1CCN(Cc2cc(-c3ccc4[nH]c(=O)oc4c3)co2)[C@@H](c2ccc(F)cc2)C1`, for which the Potency result was “inactive”.

Take `CCCC1CCC(=O)CC1`: the Potency entry is “inactive”.

In the case of `OC[C@@H](O)[C@@H](O)CO`, the Potency entry was “inactive”. Consider `CC(C)(C)c1csc(-c2cc3cc(OCc4ccccc4CC(=O)O)ccc3o2)n1`, for which the Potency was 15.4 µM (active).

As to `O=c1[nH]c2ccccc2n1CCCN1CCN(C(c2ccccc2)c2ccccc2)CC1`, the Potency result is “inactive”. The entry for `NC(=S)NC(N)=S` is “inactive”; for `CC[C@H](C)COC(=O)/C=C/c1ccc(N=Cc2ccc(OC)cc2)cc1` it is “inactive”; for `OC[C@H]1O[C@H](O[C@H]2O[C@H](CO)[C@@H](O)[C@H](O)[C@H]2O)[C@H](O)[C@@H](O)[C@@H]1O` it is “inactive”. Then `CC(CO)Oc1ccccc1` (stereo not given), with “inactive”; and `O=c1c(O)c(-c2ccc(O)cc2O)oc2cc(O)cc(O)c12`, with “inactive”; and `C=C(C)C(=O)OCCCCCCCCCC`, with “inactive”. For `O=[N+]([O-])c1ccc(F)c(Cl)c1`, the Potency result was “inactive”. As for `Cc1nc2n(c(=O)c1CCN1CCC(c3noc4cc(F)ccc34)CC1)CCCC2`, the Potency result was “inactive”.

Regarding `O=C(O)Cc1ccccc1Nc1c(Cl)cccc1Cl`, the Potency entry was “inactive”.

Regarding `O=C(O)CCN(C1(C(=O)NO)CCCC1)S(=O)(=O)c1ccc(Oc2ccc(F)cc2)cc1`, the Potency result is “inactive”.

For the compound `CC1(C)CC(O)CC(C)(C)N1`, the Potency result was “inactive”. Take `Cc1cccc2cccnc12`: the Potency entry is “inactive”. Then `CC(C)CCCCCOC(=O)CCS`, with “inactive”; and `CC/C=C\CCCCCO`, with “inactive”; and `CCC(COC(=O)CCS)(COC(=O)CCS)COC(=O)CCS`, with “inactive”. Then `CCc1cccc(CC)c1NC(=O)CN(CC(=O)O)CC(=O)O`, with “inactive”.

Regarding `CCCCC/C=C\C/C=C\CCCCCCCC(=O)O`, the Potency result was “inactive and 54.5 µM (active)”. With `Cc1cccc(C(=O)O)c1O`, the Potency result is “inactive”. Then `Nc1nc2c(ncn2COCCO)c(=O)[nH]1`, with “inactive”; and `O=S(=O)(O)c1ccc(N=Nc2c(O)ccc3ccccc23)cc1`, with “inactive”. The entry for `c1ccc(SSc2ccccc2)cc1` is “inactive”; for `Cc1c(C)c2c(c(C)c1O)CC[C@@](C)(CCC[C@H](C)CCC[C@H](C)CCCC(C)C)O2` it is “inactive”. On to `O=C1NC(=O)[C@@H]2CC=CC[C@H]12`, for which the Potency result is “inactive”. The entry for `Clc1nnc(Cl)c2ccccc12` is “inactive”; for `O=C1OC2(c3ccc(O)cc3Oc3cc(O)ccc32)c2ccc(N=C=S)cc21` it is “inactive”. On to `CC(C)CCOC(=O)/C=C/c1ccccc1`, for which the Potency entry is “inactive”. The entry for `Cc1ccc(C(C)C)cc2c(C)ccc1-2` is “inactive”; for `C/C=C/C=C/COC(=O)C(C)C` it is “inactive”; for `OCCN1CCN(CCCN2c3ccccc3Sc3ccc(C(F)(F)F)cc32)CC1` it is 26.6 µM (active).
